Results from PubChem BioAssay (NCI).
The panel holds about 83,000 compounds, 20% with a hit somewhere; the sample as a whole holds those more often.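 Treatment: one concentration, 48 hours, 96-well format. Scoring: percent growth, with anything below 10 considered active.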 Values without a mark were called inactive.

The compounds below were run on 786-0 renal (assay: NCI-60 one-dose screen, 48 h (100 = growth as untreated, 0 = no growth, -100 = all killed)). Conditions: 10 µM unless noted.
Work on `O=C1NC(=S)S/C1=C\N1N=C(c2ccc(Cl)cc2)CC1c1ccc(F)cc1` (stereo not drawn) yielded a growth of 94%.
`Cc1nc2ccc(C(=O)NCc3cc(C(=O)O)c(C)o3)cc2nc1C` gave a growth of 94.4%.
For `N=C(N)c1ccc(-c2ccc(-c3ccc(Cl)cn3)s2)cc1`, the growth was 52.9%.
